Shown are actives, neighbours in structure and some others; about 19% of the full set was active somewhere.
HT1080 IDH1KD tx – toxicity to HT-1080 IDH1 knockdown cells (counter line). actives 2% (n = 360,000). HT-1080 IDH1 knockdown viability, ATP luminescence, 48 h. Potency, µM (series often up to 46.1 µM), for the others: at the top dose activity, negative = toxicity, hits mostly cytotoxic;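 further: potency means the concentration at half of the fitted maximal effect; 0% = DMSO wells and -100% = cell-free medium wells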
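IDH1KD HT-1080 cells, 750/well, RPMI + 5% FBS; compound pinned after 2 h settling; 48 h, 37 °C; CellTiter-Glo luminescence; % activity normalised to DMSO and no-cell wells; curves fitted, classed by r2 and efficacy.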
DT40 TDP1 CPT – DT40-hTDP1 cell growth loss with CPT | AID 686979 | Potency, µM (highest dose often 46.2 µM), for inactives: at the top dose activity change, negative = growth inhibition, actives largely listed as inhibitors | actives 12% (n = 420,000) | chicken DT40 Tdp1-/-;hTDP1 cells + 20 nM CPT, ATP luminescence, 48 h; further: potency means the concentration at half of the fitted maximal effect; nearly all actives have a fitted effect of over 55% in size
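Chicken DT40 Tdp1-/- cells stably complemented with human TDP1 were seeded at 400 cells/well in medium containing 20 nM camptothecin, exposed to pin-transferred compounds, and grown at 37 °C for at least 48 hr. Viability was read as ATP luminescence.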
ELG1 DNA repair – ELG1-dependent DNA repair inhibition. HEK293T ELG1-luciferase reporter, luminescence, 16 h; DNA damage induced by 5-fluorouridine. Potency, µM (top dose mostly 46.1 µM), for the others: at the top dose activity change, negative = inhibition, most hits filed as inhibitors. actives 2.3% (n = 330,000). AID 504467; further: potency means the concentration at half of the fitted maximal effect; nearly all actives have a fitted effect of over 55% in size
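5-Fluorouridine DNA damage + compound/DMSO, 2,000 cells/well, 16 h, 37 °C/5% CO2. ONE-Glo, 30 min RT, luminescence. Readout = decrease in reporter signal.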
HT1080-NT tox – kills 2HG-producing HT-1080-NT fibrosarcoma cells | AID 686970 | Potency, µM (top dose mostly 46.1 µM), for the others: at the highest dose activity, negative = less viability, usual class: cytotoxic | actives 1.6% (n = 360,000) | HT-1080-NT fibrosarcoma viability, CellTiter-Glo ATP luminescence, 48 h;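 further: NT is the 2HG producing partner of a matched IDH1 knockdown line; potency means the concentration at half of the fitted maximal effect; 0% = DMSO-treated cells and -100% = media-only wells without cells; nearly all actives have a fitted effect of over 55% in size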
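Viability by CellTiter-Glo luminescence after 48 h compound exposure at 37C of HT-1080-NT cells (750/well, RPMI, 5% FBS). % activity scaled between DMSO wells and medium-only wells, then curve-fitted and categorized by curve class.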
DT40 TDP1 no CPT – qHTS for Inhibitors of human tyrosyl-DNA phosphodiesterase 1 (TDP1): qHTS in cells in absence of CPT | DT40 Tdp1-/- hTDP1 cells, no CPT, ATP luminescence, 48 h | Potency, µM (top dose mostly 46.2 µM), without a hit: top-dose activity change, negative = growth inhibition, most hits filed as inhibitors | AID 686978, 2013 | actives 15% (n = 420,000); further: potency means the concentration at half of the fitted maximal effect; nearly all actives have a fitted effect of over 55% in size
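Luminescent ATP content (CellTiter-Glo) served as the growth readout. Knockout chicken DT40 cells expressing human TDP1 were exposed to compounds without camptothecin for a minimum 48 hr at 37 °C.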
IL1B secr inh – inhibitors of inflammasome signaling (IL-1 beta secretion). activity change, % at 57.5 µM. THP-1 LPS/ATP IL-1B secretion, AlphaLISA, 16 h; stronger effect = lower value. actives 4.7% (n = 360,000); in the data active means activity change below about -50%; inconclusive means mostly about -30% to -49%
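Secreted IL-1B measured by AlphaLISA bead assay after 16 h compound exposure of THP-1 cells; compounds (final up to 57.5 uM) added 1 h before LPS (250 ng/mL) and ATP (1.25 mM) stimulation; lower signal means less secretion.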
Starred values were filed as active, the others as inactive; u = inconclusive; x = no result shown; [ ] = remark or other dose. Unless noted, the call rests on the fitted dose curve; in most records, active means well fitted curve in the direction sought with a large enough effect; inconclusive means small, poorly fitted or top-dose-only effect, or another doubt; inactive means no such curve, though single readings can be large; an effect the other way counts as inactive or inconclusive. Unless noted, on the % scale 0 is the no-effect control and ±100 the full control effect.

SMILES	HT1080 IDH1KD tx	DT40 TDP1 CPT	ELG1 DNA repair	HT1080-NT tox	DT40 TDP1 no CPT	IL1B secr inh
O=C(CNS(=O)(=O)c1ccccc1)OCC(=O)c1ccc([N+](=O)[O-])cc1	-4%	21µM*	6%	-4%	u	0
CC(C)(C)OC(=O)C[C@H]1C/C=C\C[C@H](CC(=O)N(CCO)Cc2ccccc2)C(=O)N2CCC[C@H]2COC1=O	3%	26µM*	u	12%	u	-19
COc1ccc(C)cc1NC(=O)C1CCCN1S(=O)(=O)c1ccccc1F (stereo not given)	0%	u	u	11%	u	31
CCCS(=O)(=O)NC(=O)C1(C)CCCN(C(=O)c2cncc(Br)c2)C1 (stereo not given)	11%	u	x	u	-6%	11
CC(C)N(c1ccccc1)c1ccc(NC(=O)[C@@H]2O[C@H](CO)[C@@H](O)[C@H]2O)cc1	0%	21µM*	x	21%	u	10
O=C(O)CCN1C(=O)/C(=C\c2ccncc2)SC1=S	0%	u	13%	-6%	u	-10
O=C(CCS(=O)(=O)c1cccc2nonc12)Nc1ccc(F)cc1F	x	-1%	x	x	-3%	x
OC(c1ccccc1)c1nc(-c2cccc(C(F)(F)F)c2)cs1 (stereo not given)	u	-16%	x	u	u	68
COc1ccc(Cl)cc1Nc1nc(-c2sc(NC(=O)c3ccco3)nc2C)cs1	-17%	u	u	4%	u	-8
COc1cccc(NC(=O)CN(C)C(=O)/C=C/c2ccc(S(=O)(=O)N3CCCCCC3)cc2)c1	u	u	x	-15%	18µM*	-3
Cc1ccccc1-c1nc(-c2ccc(NC(=O)c3cccs3)cc2)no1	u	23µM*	u	-11%	u	u
CCOC(=O)c1c(C)[nH]c(C)c1S(=O)(=O)N1CCCC(C(=O)Nc2cccc(C)n2)C1 (stereo not given)	x	-25%	x	x	-6%	x
COCCN1CCN(C(=O)c2cnn(-c3nccc(-c4ccco4)n3)c2C(C)C)CC1	x	16%[9.04 µM]	x	x	-3%	x
COC(=O)C[C@@H]1CC[C@@H](NS(=O)(=O)c2cccc(OC)c2)[C@@H](CO)O1	21%	1%	x	16%	0%	-1
COc1ccccc1C(=O)Nc1ccc2nc(SCCOc3ccccc3C)sc2c1	x	16µM*	x	x	18µM*	x
N#Cc1ccc(/C=C/C(=O)c2ccc3c(c2)OCO3)cc1	u	16µM*	23%	u	23µM*	-69*
CC(C)C(NS(C)(=O)=O)c1nnc2n1CCN(Cc1ccc3cccnc3c1)CC2 (stereo not given)	x	9%	x	x	-13%	x
OCCNc1nc(-c2ccccc2)nc2ccccc12	-13%	15%	-4%	3%	-21%	u
Cn1c(N)c(C(=O)COC(=O)c2cc(-c3ccco3)nc3ccccc23)c(=O)n(C)c1=O	-11%	21µM*	12µM*	-17%	16µM*	-25
CCOC(=O)C1=NS(=O)(=O)NC(C)=C1	9%	-11%	u	1%	-9%	19
O=C(/C=C/c1ccccc1)NC(NC(=S)Nc1cc(Cl)ccc1Cl)C(Cl)(Cl)Cl (stereo not given)	u	5.2µM*	-2%	u	5.2µM*	-66*
CC(=O)Nc1ccc(NC(=O)CSc2nnc(C)n2-c2ccccc2)cc1	1%	7%	10%	-2%	17%	0
O=C1CCC[C@@H]2C[C@@]3(C[C@@H]4CCN1[C@H]24)Nc1cc(Cl)c(Cl)cc1NC3=NCc1ccccc1	3%	18µM*	x	1%	20µM*	-19
COc1ccccc1CNc1cc(-c2ccoc2)ncn1	x	4%	x	x	-19%	x
CC(Sc1ccccc1)C(=O)N1CCN(S(=O)(=O)c2cccc(Br)c2)CC1 (stereo not given)	0%	0%	-22%	-22%	-26%	8
SMILES	HT1080 IDH1KD tx	DT40 TDP1 CPT	ELG1 DNA repair	HT1080-NT tox	DT40 TDP1 no CPT	IL1B secr inh
CCC(=O)N1CCc2cc(S(=O)(=O)NC(Cc3ccccc3)C(=O)O)ccc21 (stereo not given)	-2%	-8%	u	19%	19%	-19
CCOC(=O)/C(C#N)=C/c1ccc(-c2ccccc2)o1	x	-23%	x	x	u	x
CCC(=O)Nc1sc(Cc2ccccc2)c(C)c1C(N)=O	3%	16µM*	-26%	-11%	u	-11
CCOc1ccc2[nH]c3ncccc3c(=O)c2c1	-13%	4%	26%	-16%	u	-60*
CNC(=O)C(C#N)(Cc1cc(C(C)=O)ccc1OC)Cc1cc(C(C)=O)ccc1OC	-7%	3%	u	-5%	3%	10
Cc1ccc(NC(=O)c2cncc(Br)c2)cc1S(=O)(=O)N(C)C	-1%	u	u	5%	15µM*	-6
Cc1ccc(S(=O)(=O)N(C)C)cc1NC(=O)c1cncc(Br)c1	u	13µM*	15µM*	u	12µM*	46
CCC(CC)COC(=O)C1=C(C)NC(=O)NC1c1cccc([N+](=O)[O-])c1 (stereo not given)	-26%	u	-8%	-9%	u	-15
CCOc1ccccc1CNC(=O)Cn1cc2c(n1)-c1c(oc(C(=O)N3CCCC3)c1C)CC2	x	13µM*	x	x	13µM*	x
CC(C)OC(=O)/C(=C\c1ccc2c(c1)c1ccccc1n2C)NC(=O)c1ccccc1	1%	21µM*	u	0%	21µM*	-1
COc1ccc(-c2sc3ccc(OC)cc3c2-c2ccc(O)cc2)cc1	u	u	23µM*	u	u	-63*
CCOC(=O)c1ccc(NC(=S)NCc2ccc(S(N)(=O)=O)cc2)cc1	2%	-12%	19%	1%	11%	-27
CC(=O)Nc1ccc(-c2csc(NC(=O)Cc3cccc(F)c3)n2)cc1	u	u	18µM*	u	23µM*	u
CC1=CC(C)(C)NC(=S)N1C(C)c1ccccc1 (stereo not given)	-1%	u	14%	1%	u	60
O=C(O)c1cccc(NS(=O)(=O)c2ccc3c(c2)C(=O)c2ccccc2C3=O)c1	6%	-9%	-10%	1%	-10%	0
CCOC(=O)/C=c1\s/c(=C\c2ccccc2C)c(=O)n1CC(=O)NCc1ccc2c(c1)OCO2	u	u	-27%	u	u	16
COC(=O)c1c(-c2ccc(S(C)(=O)=O)cc2)sc2cc(OC)ccc12	-19%	u	u	-2%	21µM*	-20
C/C=C(\C)CN1CCCC(CO)(Cc2ccccc2)C1 (stereo not given)	-15%	u	-2%	-1%	-20%	0

Assay outcomes deposited in PubChem by National Center for Advancing Translational Sciences (NCATS).
